# Screening results as filed in PubChem BioAssay.
# Most compounds without a hit are left out; they make up all but 1.1% or so of the library.
# CaV13 ICDI inh = Primary screen for inhibitors of IQ motif and Ca2+-dependent inactivation inhibitor domain binding in CACNA1D, Förster resonance energy transfer in living cells, …; AID 743397; HEK cells, CFP/YFP FRET ICDI-IQ, plate reader, 10 min; percent FRET-ratio fall versus neutral wells; actives 0.098% (n = 340,000); inhibition, % at 12.3 µM;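 active means mean replicate inhibition of at least 30% and at least 1% of replicates passing that level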;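 further: 0% = median of the neutral control wells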
# ABCB6 inh MLPCN = ABCB6 transporter inhibitors, primary screen, K562-ABCB6 cells, flow cytometry, MLPCN library; actives 0.19% (n = 360,000); ATP-binding cassette sub-family B member 6 (Homo sapiens), Q9NP58; fluorescence ratio to DMSO, % at 10 µM; AID 602162, 2011; K562-ABCB6 porphyrin accumulation, 1 h; stronger effect = lower value;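 active means fluorescence ratio to DMSO below 75%, the collection mean minus 3 SD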;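 further: signal is porphyrin accumulated inside mitochondria; 100% equals median channel fluorescence of DMSO control wells; lower ratio means ABCB6 inhibition with less porphyrin fluorescence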
# Target sequence (Q9NP58 whole entry, looked up): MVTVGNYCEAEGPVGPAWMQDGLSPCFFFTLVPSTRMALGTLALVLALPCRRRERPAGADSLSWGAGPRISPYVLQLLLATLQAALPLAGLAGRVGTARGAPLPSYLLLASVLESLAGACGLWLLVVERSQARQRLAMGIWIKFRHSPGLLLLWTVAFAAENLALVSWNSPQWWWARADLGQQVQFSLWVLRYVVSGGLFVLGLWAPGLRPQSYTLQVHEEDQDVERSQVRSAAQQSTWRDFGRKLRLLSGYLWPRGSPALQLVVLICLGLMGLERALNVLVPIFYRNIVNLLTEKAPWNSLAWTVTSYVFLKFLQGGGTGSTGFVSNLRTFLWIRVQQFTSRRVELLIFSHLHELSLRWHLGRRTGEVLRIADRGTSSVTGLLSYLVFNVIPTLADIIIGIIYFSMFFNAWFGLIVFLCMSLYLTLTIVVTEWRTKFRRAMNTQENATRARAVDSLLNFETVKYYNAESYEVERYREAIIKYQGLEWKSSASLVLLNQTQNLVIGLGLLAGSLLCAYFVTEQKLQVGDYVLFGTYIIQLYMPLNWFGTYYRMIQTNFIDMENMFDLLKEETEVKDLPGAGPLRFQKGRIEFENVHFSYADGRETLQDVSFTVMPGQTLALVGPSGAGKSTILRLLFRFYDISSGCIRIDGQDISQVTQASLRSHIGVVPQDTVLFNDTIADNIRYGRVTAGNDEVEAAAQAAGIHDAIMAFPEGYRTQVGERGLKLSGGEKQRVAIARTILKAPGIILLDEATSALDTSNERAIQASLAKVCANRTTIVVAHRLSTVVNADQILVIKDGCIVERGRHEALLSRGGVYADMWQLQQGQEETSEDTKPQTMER
# Granule exo inh = LAMP-1 surface exposure blockers, TALL-104 cells – cell-based, flow cytometry, MLPCN library, primary screen; AID 651702, 2012; inhibition, % at 10 µM; TALL-104 LAMP-1 surface exposure; cells stimulated with thapsigargin and PMA; actives 0.66% (n = 360,000);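 active means inhibition above about 55%, limit read from the data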
# VLA-4 inh = inhibition in human VLA-4 binding assay, primary screen, VLA-4 allosteric modulator project, MLPCN library, flow cytometry, VLA-4 expressing cells. Integrin alpha-4 (Homo sapiens), P13612. ligand binding flow cytometry. inhibition, % (about 7 µM as worked out from the volumes in the protocol). actives 0.2% (n = 330,000). AID 2557, 2010; in the data active means inhibition above about 50%
# Starred values were filed as active, the others as inactive; . = no result shown; + = active, no number.
SMILES,CaV13 ICDI inh,ABCB6 inh MLPCN,Granule exo inh,VLA-4 inh
CCN1C=C(C(=O)OC)C(c2cccc(OC)c2OC)C(C(=O)OC)=C1,+,96.0,6.1,0.9
C=CCn1c(COc2ccc(F)cc2)nnc1SCC(=O)NC1CCCC1,-1.5,98.0,-6.8,17.7
CCc1ccc2c(c1)/C(=C/C(=O)c1cccs1)C(=O)N2,-3.8,102.0,104.4*,21.3
COC(=O)N1Cc2ccnnc2CC1c1ccccc1-c1ccccc1 (stereo not given),-4.3,.,.,.
CCCCNC(=O)C1(C)CCCCN1C(=O)c1cccs1 (stereo not given),-5.8,92.0,8.5,.
COc1cc(OC)c(C2Nc3cccc4cccc(c34)N2)c(OC)c1,-17.1,119.0,75.6*,6.5
O=c1c(=O)n(CCO)n(CCO)c(=O)n1CCO,-3.3,96.0,0.8,.
CCC(C)NC(=O)c1ccc(CNS(=O)(=O)c2ccc3c(c2)C(C)(C)C(=O)N3C)cc1 (stereo not given),-5.4,100.0,2.0,-3.1
COCCNC(=O)c1cc2c(=O)n3cccc(C)c3nc2n(Cc2ccncc2)c1=N,42.7*,100.0,1.7,11.3
COc1ccc(-c2nc(CN3CCN(c4ccccc4OC)CC3)c(C)o2)cc1,-4.5,101.0,0.5,-9.5
CCC(C(=O)OCC(=O)Nc1ccc(SC(F)F)cc1)c1ccccc1 (stereo not given),-1.5,105.0,73.2*,.
CCn1c(Cl)c(C=O)s/c1=N\S(=O)(=O)c1ccccc1,-2.7,38.0*,4.9,40.2
CCc1c(-c2cccc(Br)c2)ncn1CCc1ccccc1OC,-8.8,.,.,.
O=C(/C=C/c1ccccc1)NCC(=O)N/N=C/c1ccco1,.,100.0,76.2*,7.3
Cc1cccc(/C=N/NC(=O)c2ccccc2OCc2cccc(Br)c2)n1,-2.6,103.0,74.5*,-8.4
CCOC(=O)CCS(=O)(=O)c1nc(-c2ccccc2)cc(C(F)(F)F)n1,.,72.0*,88.1*,26.7
Cc1cccc(C(O)c2ncc(-c3ccccc3Cl)[nH]2)c1C (stereo not given),-6.7,101.0,2.0,.
COc1ccc(C(=O)C2CCCN(S(=O)(=O)N(C)C)C2)c(C)c1 (stereo not given),-19.0,96.0,1.5,-8.3
CCn1c(=NC(=O)CSC(C)=O)sc2cc(OC)ccc21,39.5*,98.0,-0.8,-4.1
N=c1c(C(=O)NCc2ccco2)cc2c(=O)n3ccccc3nc2n1Cc1ccc(Cl)cc1,5.4,94.0,63.5*,11.1
Cc1noc(C)c1S(=O)(=O)N(CC(=O)N1CCCCCC1)c1ccc(C(C)C)cc1,50.5*,99.0,-2.2,8.7
COc1ccccc1-c1ccc(OCCCN2CCC(C(O)(c3ccccc3)c3ccccc3)CC2)cc1,-10.3,.,.,.
CCCNS(=O)(=O)c1cccc(C(=O)OCc2cc(=O)oc3cc(OC)ccc23)c1,-7.2,102.0,70.1*,26.9
COC(=O)N1C[C@H](O)[C@H](O)C[C@@H]1c1ccccc1Br,-3.6,.,.,.
Cc1cc2c(nc1C)CCCN2Cc1ccccc1C(F)(F)F,-16.8,.,.,.
SMILES,CaV13 ICDI inh,ABCB6 inh MLPCN,Granule exo inh,VLA-4 inh
COc1ccc(-c2c(Sc3ccccc3)c3cc(-c4ccc5c(c4)OCO5)ccc3n2C)cc1,-5.4,104.0,25.7,.
Cc1cc2c(c(=O)o1)[C@@]1(C(=O)N(C)c3cc(Br)ccc31)C1=C(CCCC1=O)O2,-8.2,.,.,.
CC(C)CNc1cccc2c1S(=O)(=O)N[C@@H](CC(C)C)CO2,-3.1,.,.,.
CCCC(=O)Oc1ccc2c(C)cc(=O)oc2c1,-5.4,90.0,7.0,-19.7
COc1cc(N)ccc1NC(=O)c1cc2ccccc2o1,1.7,103.0,0.6,0.1
Cc1oc(/N=C/c2ccc(O)cc2O)c(C#N)c1C,+,103.0,3.8,1.6
Cc1c(CCOC(=O)CC23CC4CC(CC(C)(C4)C2)C3)sc[n+]1CC(=O)c1ccccc1,-4.0,94.0,96.7*,11.2
